High-throughput results (PubChem BioAssay)
ALDH1A1 inh – inhibitors of human aldehyde dehydrogenase 1A1; P00352; Purified ALDH1A1, NADH fluorescence, propionaldehyde substrate; Potency, µM (top dose mostly 75.3 µM), for the others: at the top dose activity, negative = inhibition, most hits filed as inhibitors; 7.3% of 220,000 active; AID 1030; active means well fitted inhibition curve with a large enough effect, not every such curve was filed as active; inconclusive means small, poorly fitted or top-dose-only effect, or another doubt; inactive means no such curve, though single readings can be large or run the other way;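 further: potency means the concentration at half of the fitted maximal effect; plate controls were no enzyme wells and a reference inhibitor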
aGal spleen mod – inhibits or activates alpha-galactosidase in human spleen homogenate; human spleen homogenate, 4MU-alpha-Gal fluorescence, 40 min; AID 2107; 0.008% of 240,000 active; Potency, µM (series often up to 80 µM), without a hit: at the top dose activity change, negative = inhibition, usual class: inhibitors; P06280;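 further: potency means the concentration at half of the fitted maximal effect; 0% = enzyme with vehicle and -100% = no enzyme basal signal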
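Spleen homogenate 1 ug + cpd (titration) + 4-MU-alpha-D-galactopyranoside 1 mM; 37C 40 min; 50 mM citrate/phosphate pH 5.0, 0.01% Tween-20; stop pH 10; fluorescence 365/440; AC50 via Hill.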
HPGD inh – inhibitors of human 15-hydroxyprostaglandin dehydrogenase (HPGD) | purified HPGD, NADH fluorescence kinetic, PGE2 substrate | Potency, µM, for inactives: at the top dose activity change, negative = inhibition, usual class: inhibitors | 4.3% of 150,000 active; active means well fitted inhibition curve with a large enough effect, not every such curve was filed as active; inconclusive means small, poorly fitted or top-dose-only effect, or another doubt; inactive means no such curve, though single readings can be large or run the other way; further: potency means the concentration at half of the fitted maximal effect
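NADH formation kinetics: reaction with 30 uM PGE2 and 1 mM NAD+ (final), 20 nM enzyme, Tris-HCl pH 8 with Tween 20, after 15 min compound preincubation at room temperature. Fluorescence change, last versus first of five reads.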
GLA inh pH 4.5 – blocks human alpha-galactosidase A at pH 4.5; purified enzyme, 4-MU-alpha-Gal fluorescence, pH 4.5; P06280; AID 1467; activity change, negative = inhibition, % at 105 µM; 230,000 tested, under 10 active;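 further: 0% = full activity with enzyme and -100% = basal without enzyme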
Target sequence (P06280 whole entry, looked up): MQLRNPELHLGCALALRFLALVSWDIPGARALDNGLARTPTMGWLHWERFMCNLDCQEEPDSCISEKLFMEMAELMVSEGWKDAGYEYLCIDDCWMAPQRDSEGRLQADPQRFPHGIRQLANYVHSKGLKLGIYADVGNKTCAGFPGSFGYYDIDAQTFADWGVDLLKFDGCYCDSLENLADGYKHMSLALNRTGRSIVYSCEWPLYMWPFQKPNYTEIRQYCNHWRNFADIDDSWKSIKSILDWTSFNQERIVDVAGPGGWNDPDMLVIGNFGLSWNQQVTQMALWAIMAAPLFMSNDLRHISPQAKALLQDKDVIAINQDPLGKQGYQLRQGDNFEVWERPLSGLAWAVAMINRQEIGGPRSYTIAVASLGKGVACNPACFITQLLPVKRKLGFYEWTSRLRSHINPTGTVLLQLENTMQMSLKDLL
PNC inhibitor – perinucleolar compartment assembly inhibition. PC3M PTB-GFP, PNC prevalence imaging, 16 h; stronger effect = lower value. activity change (PNC), negative = inhibition, % at 10 µM. 3.1% of 140,000 active;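 active means readout at or below -70, meaning at least 70% loss of cells showing the perinucleolar compartment, a nuclear body marking cancer cells; inconclusive means readout between -30 and a set limit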;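 further: plate controls were DMSO wells for no effect and camptothecin positive control wells for full effect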
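PC3M cells stably expressing PTB-GFP, 750–1000 cells/well, treated 16 h at 37 °C with compound (23 nl of library stock), in duplicate. After paraformaldehyde fixation and Hoechst stain, imaged at 20x; PNC prevalence scored by image analysis.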
12-hLO inh – blocks human 12-lipoxygenase activity; P18054; purified 12-hLO, xylenol orange hydroperoxide absorbance; 0.12% of 150,000 active; Potency, µM (top dose mostly 57.1 µM), for inactives: at the highest dose activity change, negative = inhibition, usual class: inhibitors; further: potency means the concentration at half of the fitted maximal effect; nearly all actives have a fitted effect of over 55% in size
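Xylenol orange chromogenic assay: hydroperoxide from 12hLO oxidises Fe(II), giving red-shifted Fe(III)-XO absorbance. Conditions: 150 nM enzyme, 40 uM arachidonic acid, 25 mM Hepes pH 7.0, 0.01% Triton X-100, 30 min, room temperature.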
Active calls of the source: *; ? = inconclusive; . = no result shown; ! = repeats disagree; [ ] = dose if it differs, or a comment. Most compounds without a hit are left out; they make up all but 10% or so of the library. Unless noted, the call rests on the fitted dose curve; in most records, active means well fitted curve in the direction sought with a large enough effect; inconclusive means small, poorly fitted or top-dose-only effect, or another doubt; inactive means no such curve, though single readings can be large; an effect the other way counts as inactive or inconclusive. Unless noted, on the % scale 0 is the no-effect control and ±100 the full control effect.

SMILES	ALDH1A1 inh	aGal spleen mod	HPGD inh	GLA inh pH 4.5	PNC inhibitor	12-hLO inh
O=C(CSc1nnc2scc(-c3ccccc3)n12)Nc1ccc2c(c1)OCCO2	15.8µM*	1.3%	-8.4%	-1.0	?	-2.9%
c1ccc2c(NC3CC3)nc(-c3ccoc3)nc2c1	-1.6%	0.8%	.	.	.	.
Cc1ccc(S(=O)(=O)N2CCCC(C(=O)NCc3ccccn3)C2)cc1 (stereo not drawn)	2.8%	-4.3%	-19.0%	-3.6	?	0.2%
Cc1cccc(C(=O)N[C@H](C(=O)Nc2cccc(S(=O)(=O)N3CCCC3)c2)C(C)C)c1	.	-8.9%	.	1.2	.	.
S=C(NC1CCCCC1)N1CCC([C@H]2C=NC=N2)CC1	-2.9%[20.9 µM]	12.0%[29.1 µM]	0.5%	-1.7	.	-3.0%[25.6 µM]
C[C@@H]1C=C[C@](Cc2ccccc2)(C(=O)NCCCNc2ncc(C(F)(F)F)cc2Cl)N1C(=O)c1ccccc1	?	1.2%	-23.1%	-29.5	.	-7.2%
CCC(Oc1ccccc1)C(=O)N1CCN(c2ccccn2)CC1 (stereo not drawn)	-1.2%	-0.2%	-16.7%	1.2	-131.9*	-6.8%
CCOC(=O)c1c(C)oc2c1c(C(c1cccnc1)N1CCOCC1)c(O)c1ccccc12 (stereo not drawn)	7.08µM*	-1.2%	22.4µM*	-2.1	23.4	?
Oc1ccc(/C=N/N2CCN(C3c4ccccc4-c4ccccc43)CC2)cc1O	.	0.2%	.	-7.8	.	.
COc1ccc(C2=NN(C(C#N)c3ccc(OC)cc3)C(c3ccccc3)C2)cc1 (stereo not drawn)	22.4µM*	-1.3%	-5.9%	0.4	13.9	-20.9%
O=S1(=O)C=C(Sc2nnc(-c3ccccc3)o2)c2ccccc21	22.4µM*	6.6%	14.1µM*	-0.4	?	-12.3%
O=[N+]([O-])c1cc(S(=O)(=O)C(F)(F)F)ccc1Sc1nc2ccccc2s1	-14.9%	-2.5%	25.1µM*	-8.0	113.3	-2.8%
O=C(NCc1ccccc1)NC1CCCCC1	-7.2%	1.3%	?	-1.1	-14.0	6.0%
CC(C)OC(=O)CSc1nc2ccccc2s1	11.2µM*	0.0%	15.8µM*	-7.0	-24.2	-3.1%
O=C1C=C[C@@H](O)[C@H]2[C@@H]3C(=O)N(Cc4ccc5c(c4)OCO5)C(=O)[C@@H]3CC[C@H]12	-8.3%[13.5 µM]	-2.3%[17.5 µM]	.	.	.	.
CC(Sc1ccsc1[N+](=O)[O-])C(=O)NCCc1ccc(Cl)cc1 (stereo not drawn)	3.16µM*	-15.5%	-11.0%	1.8	-6.0	-11.6%
O=C(CNC(=O)Cc1ccccc1)N=Nc1c(O)n(Cc2ccc3c(c2)OCO3)c2ccccc12	3.98µM*	8.2%	.	2.9	?	-4.7%
O=C(Nc1ccc2c(c1)OCO2)C1CCN(S(=O)(=O)Cc2ccccc2)CC1	-10.6%	1.1%	-7.8%	-4.7	18.8	-4.9%
CCOC(=O)c1c(C)oc2c1c(C(c1cccnc1)N1CCN(C)CC1)c(O)c1ccccc12 (stereo not drawn)	12.6µM*	-3.1%	-28.2%	-6.7	-12.7	-28.1%
Cc1cccc(N(C)C(=O)COc2cc(=O)n(C)c3ccccc23)c1	-15.7%	3.0%	-9.7%	-2.0	20.5	-5.3%
Cc1cc(C)cc(NC(=S)N(CCN(C)C)Cc2cccs2)c1	-14.4%	-1.3%	.	-3.8	.	.
O=C(CCCC(=O)N(CC(=O)NC1CCCC1)C1CCCC1)Nc1ccccn1	?	-9.0%	-9.5%	2.7	-123.3*	-3.3%
Cc1nc(Nc2cccc(C(C)O)c2)c2nnn(Cc3ccccc3F)c2n1 (stereo not drawn)	4.47µM*	2.5%	.	0.8	.	.
O=C(CCSc1ccccc1)NCCSCc1ccccc1	?	0.1%	14.1µM*	-1.3	-26.5	-6.9%
Nc1c(C(=O)NCC2CCCO2)sc2nc3c(c(-c4ccco4)c12)CC/C3=C\c1ccco1 (stereo not drawn)	?	-4.2%	20µM*	-10.4	?	-16.4%
